Read-out in assay [1]: TIMP metallopeptidase inhibitor 2 (TIMP2), TIMP2 (gene 7077)
As to the kind of experiment: BSK_KF3CT_TIMP2: BioMAP Diversity Plus: KF3CT Assay for TIMP metallopeptidase inhibitor 2 (TIMP2) Biomarker Activity (AID 2283071). As to conditions: primary human keratinocytes with fibroblasts; actives raise or lower the signal. Summed up: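 TIMP-2 measured by ELISA at 24 h in human keratinocyte/fibroblast primary co-cultures exposed to chemicals. Both increases and decreases were fitted against DMSO. Parallel cultures were stained with SRB for total protein as an overt-cytotoxicity check.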

Read-out in assay [2]: Transforming growth factor beta 1 (TGFb1), TGFB1 (gene 7040)
As to the kind of experiment: BSK_KF3CT_TGFb1: BioMAP Diversity Plus: KF3CT Assay for Transforming growth factor beta 1 (TGFb1) Biomarker Activity (AID 2283072). As to conditions: primary human keratinocytes with fibroblasts; actives raise or lower the signal. Summed up:
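ELISA quantifies TGF-b1 at 24 h post-dose in a primary human skin co-culture of keratinocytes and fibroblasts, with gain or loss judged against DMSO. Parallel SRB total-protein staining flags overt cytotoxicity.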

Read-out in assay [3]: C-C motif chemokine 2 (Homo sapiens) (UniProt P13500)
Briefly: BSK_KF3CT_MCP1: BioMAP Diversity Plus: KF3CT Assay for Monocyte Chemoattractant Protein 1 (MCP1/CCL2) Biomarker Activity (AID 2283073). As to conditions: primary human keratinocytes with fibroblasts; actives raise or lower the signal. Put shortly:
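Human keratinocyte plus foreskin fibroblast primary co-culture exposed to chemical for 24 h. MCP-1 levels measured by ELISA. Bidirectional curve fitting relative to DMSO negative control as baseline.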

Read-out in assay [4]: Matrix Metallopeptidase 9 (MMP9), MMP9 (gene 4318)
As to the kind of experiment: BSK_KF3CT_MMP9: BioMAP Diversity Plus: KF3CT Assay for Matrix Metallopeptidase 9 (MMP9) Biomarker Activity (AID 2283074).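 As to AC50: MMP9 protein level quantified by ELISA in the co-culture.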 As to conditions: primary human keratinocytes with fibroblasts; actives raise or lower the signal. Summed up:
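ELISA read-out of MMP-9 at 24 h post-dosing in a co-culture of human skin keratinocytes and foreskin fibroblasts. Gain or loss of signal was fitted in both directions against DMSO.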

Read-out in assay [5]: urokinase plasminogen activator (uPA), PLAU (gene 5328)
As to the kind of experiment: BSK_KF3CT_uPA: BioMAP Diversity Plus: KF3CT Assay for urokinase plasminogen activator (uPA) Biomarker Activity (AID 2283075). Particulars: primary human keratinocytes with fibroblasts; actives raise or lower the signal. Summed up:
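Skin co-culture (keratinocytes + foreskin fibroblasts), human primary; 24 h post-dose; uPA by ELISA; gain/loss fit vs DMSO baseline.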

Read-out in assay [6]: CD40, CD40 (gene 958)
Briefly: BSK_LPS_CD40: BioMAP Diversity Plus: LPS Assay for CD40 Biomarker Activity (AID 2283076). Particulars: primary human HUVEC with PBMC; actives raise or lower the signal. Summed up:
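Primary human umbilical vein endothelial cells co-cultured with peripheral blood mononuclear cells, LPS-stimulated, were dosed with chemical and read 24 h later. CD40 levels were measured by ELISA and fitted bidirectionally against DMSO as negative control and baseline.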

Read-out in assay [7]: E-selectin (Homo sapiens) (UniProt P16581)
Briefly: BSK_LPS_Eselectin: BioMAP Diversity Plus: LPS Assay for Eselectin Biomarker Activity (AID 2283077). Particulars: primary human HUVEC with PBMC; actives raise or lower the signal. Summed up:
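Human umbilical vein endothelial cells co-cultured with peripheral blood mononuclear cells under LPS stimulation; E-selectin measured by ELISA 24 h after chemical dosing. Activity fitted bidirectionally against DMSO as negative control and baseline.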

Read-out in assay [8]: Interleukin-8 (IL8), CXCL8 (gene 3576)
As to the kind of experiment: BSK_LPS_IL8: BioMAP Diversity Plus: LPS Assay for Interleukin-8 (IL8) Biomarker Activity (AID 2283078). As to conditions: primary human HUVEC with PBMC; actives raise or lower the signal. Summed up:
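Human umbilical vein endothelial cells co-cultured with PBMC were stimulated with LPS; IL-8 levels were measured by ELISA 24 h after chemical dosing. Activity was fitted bidirectionally against DMSO as negative control and baseline.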

A short description of assay [9]: BSK_LPS_SRB: Viability Assessment in the BioMAP Diversity Plus: LPS Assay (AID 2283079).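 Also: total protein by sulforhodamine B absorbance as a cytotoxicity measure; measured one day after compound addition.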 As to conditions: primary human HUVEC with PBMC. Summed up:
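Human umbilical vein endothelial cells co-cultured with PBMC (LPS system) were dosed for 24 h. Total protein was stained with 0.1% sulforhodamine B after 10% TCA fixation, read at 560 nm, and fitted bidirectionally against DMSO baseline.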

Read-out in assay [10]: Interleukin-1 alpha (IL1a), IL1A (gene 3552)
Briefly: BSK_LPS_IL1a: BioMAP Diversity Plus: LPS Assay for Interleukin-1 alpha (IL1a) Biomarker Activity (AID 2283080). Particulars: primary human HUVEC with PBMC; actives raise or lower the signal. Put shortly: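 Human umbilical vein endothelial cells co-cultured with peripheral blood mononuclear cells were LPS-stimulated and exposed to test chemicals for 24 h. IL-1 alpha was quantified by ELISA, with bidirectional curve fitting against DMSO as the negative control and baseline.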

Read-out in assay [11]: Monocyte Chemoattractant Protein-1 (MCP1), CCL2 (gene 6347)
Briefly: BSK_LPS_MCP1: BioMAP Diversity Plus: LPS Assay for Monocyte Chemoattractant Protein-1 (MCP1) Biomarker Activity (AID 2283081).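 As to AC50: co-culture stimulated with LPS; secreted MCP-1 protein quantified by ELISA in culture supernatant.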 Particulars: primary human HUVEC with PBMC; actives raise or lower the signal. Put shortly: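 HUVEC plus PBMC co-culture (human primary cells, LPS system) exposed to test chemical for 24 h; MCP-1 measured by ELISA. Bidirectional curve fitting against DMSO baseline; parallel SRB total-protein staining flags overt cytotoxicity.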

A short description of assay [12]: BSK_LPS_PGE2: BioMAP Diversity Plus: LPS Assay for Prostaglandin E2 (PGE2) Biomarker Activity (AID 2283082).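 As to AC50: secreted prostaglandin E2 measured by ELISA in LPS-stimulated co-culture.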 As to conditions: primary human HUVEC with PBMC; actives raise or lower the signal. Put shortly:
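PGE2 release measured by ELISA in an LPS-activated co-culture of human umbilical vein endothelial cells and peripheral blood mononuclear cells, read at 24 h post-dosing. DMSO served as baseline for bidirectional curve fitting.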

Read-out in assay [13]: Macrophage colony-stimulating factor (MCSF), CSF1 (gene 1435)
Briefly: BSK_LPS_MCSF: BioMAP Diversity Plus: LPS Assay for Macrophage colony-stimulating factor (MCSF) Biomarker Activity (AID 2283083). As to conditions: primary human HUVEC with PBMC; actives raise or lower the signal. Summed up: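 Human umbilical vein endothelial cells co-cultured with peripheral blood mononuclear cells were exposed to compound for 24 h. M-CSF levels were measured by ELISA, and bidirectional curve fitting used DMSO as the negative control and baseline.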

Read-out in assay [14]: Tissue Factor, F3 (gene 2152)
As to the kind of experiment: BSK_LPS_TissueFactor: BioMAP Diversity Plus: LPS Assay for Tissue Factor Biomarker Activity (AID 2283084). As to conditions: primary human HUVEC with PBMC; actives raise or lower the signal. Summed up:
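Human umbilical vein endothelial cells co-cultured with peripheral blood mononuclear cells were dosed and stimulated with LPS. Cell-surface CD142 was quantified by ELISA at 24 h. Activity was fitted bidirectionally against DMSO baseline.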

Read-out in assay [15]: Tumor necrosis factor (Homo sapiens) (UniProt P01375)
As to the kind of experiment: BSK_LPS_TNFa: BioMAP Diversity Plus: LPS Assay for Tumour Necrosis Factor alpha (TNFa) Biomarker Activity (AID 2283085).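 As to AC50: TNFa protein level quantified by ELISA in the co-culture.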 As to conditions: primary human HUVEC with PBMC; actives raise or lower the signal. Put shortly:
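TNFa was quantified by ELISA in LPS-activated co-cultures of human endothelial cells and PBMC, 24 h post-dosing. Both increases and decreases versus DMSO were fitted.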

Read-out in assay [16]: Vascular cell adhesion molecule 1 (VCAM1), VCAM1 (gene 7412)
As to the kind of experiment: BSK_LPS_VCAM1: BioMAP Diversity Plus: LPS Assay for Vascular cell adhesion molecule 1 (VCAM1) Biomarker Activity (AID 2283086). Particulars: primary human HUVEC with PBMC; actives raise or lower the signal. Summed up:
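VCAM-1 quantified by ELISA in an LPS-activated co-culture of human endothelial cells and peripheral blood mononuclear cells, read 24 h post-treatment. Fitted in both directions versus DMSO; parallel SRB staining flags overt cytotoxicity.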

Read-out in a further assay: CD38, CD38 (gene 952)
Briefly: BSK_SAg_CD38: BioMAP Diversity Plus: SAg Assay for CD38 Biomarker Activity (AID 2283087). As to conditions: primary human HUVEC with PBMC; actives raise or lower the signal. Summed up:
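CD38 quantified by ELISA (fluorescence) in a superantigen-activated endothelial cell–PBMC co-culture at 24 h post-dose. Activity fitted in both directions relative to DMSO; parallel SRB and Alamar Blue cytotoxicity read-outs.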

Read-out in assay [17]: CD40, CD40 (gene 958)
As to the kind of experiment: BSK_SAg_CD40: BioMAP Diversity Plus: SAg Assay for CD40 Biomarker Activity (AID 2283088). As to conditions: primary human HUVEC with PBMC; actives raise or lower the signal. Summed up: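 Human umbilical vein endothelial cells co-cultured with PBMC; CD40 levels measured by ELISA with fluorescence read-out 24 h after chemical dosing. Gain or loss of signal fitted bidirectionally against DMSO baseline.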

Read-out in assay [18]: Monocyte Chemoattractant Protein-1 (MCP1), CCL2 (gene 6347)
As to the kind of experiment: BSK_SAg_MCP1: BioMAP Diversity Plus: SAg Assay for Monocyte Chemoattractant Protein-1 (MCP1) Biomarker Activity (AID 2283090). Particulars: primary human HUVEC with PBMC; actives raise or lower the signal. Put shortly: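 Values derive from bidirectional fitting of ELISA-measured MCP1 against DMSO controls. Readings were taken 24 h after dosing human vascular endothelial cells co-cultured with peripheral blood mononuclear cells under superantigen stimulation.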

Read-out in a further assay: CD69, CD69 (gene 969)
Briefly: BSK_SAg_CD69: BioMAP Diversity Plus: SAg Assay for CD69 Biomarker Activity (AID 2283089).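 Also: cell surface CD69 protein quantified by ELISA with fluorescence detection.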 Particulars: primary human HUVEC with PBMC; actives raise or lower the signal. Summed up:
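Primary human vascular co-culture (umbilical vein endothelium with peripheral blood mononuclear cells) exposed to test chemical for 24 h. CD69 levels quantified by fluorescence ELISA; DMSO served as negative control for bidirectional fitting.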

SMILES strings stand for the structures. Active and inactive are the calls of the source. The calls were made as follows: active = hit-call score of the fitted dose curve at least 0.9, where 1 is the maximum; inactive = score below 0.9.

Chain of E-selectin (Homo sapiens) (P16581 whole entry, looked up): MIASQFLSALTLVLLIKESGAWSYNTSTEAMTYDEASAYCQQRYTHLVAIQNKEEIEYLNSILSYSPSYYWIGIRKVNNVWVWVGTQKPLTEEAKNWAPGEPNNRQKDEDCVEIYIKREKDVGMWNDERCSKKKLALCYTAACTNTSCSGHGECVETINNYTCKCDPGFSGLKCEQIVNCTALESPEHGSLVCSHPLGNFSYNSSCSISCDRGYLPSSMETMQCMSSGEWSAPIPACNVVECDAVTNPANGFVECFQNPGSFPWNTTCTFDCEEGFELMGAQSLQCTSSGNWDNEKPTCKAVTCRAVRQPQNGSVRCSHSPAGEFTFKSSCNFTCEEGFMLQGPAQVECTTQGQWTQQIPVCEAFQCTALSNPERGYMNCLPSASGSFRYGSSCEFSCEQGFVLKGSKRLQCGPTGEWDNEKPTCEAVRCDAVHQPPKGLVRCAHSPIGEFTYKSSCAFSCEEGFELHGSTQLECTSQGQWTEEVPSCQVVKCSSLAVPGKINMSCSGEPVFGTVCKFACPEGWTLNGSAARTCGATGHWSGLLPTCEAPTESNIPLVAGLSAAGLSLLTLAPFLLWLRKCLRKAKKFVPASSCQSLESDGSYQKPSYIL
Chain of Tumor necrosis factor (Homo sapiens) (P01375 whole entry, looked up): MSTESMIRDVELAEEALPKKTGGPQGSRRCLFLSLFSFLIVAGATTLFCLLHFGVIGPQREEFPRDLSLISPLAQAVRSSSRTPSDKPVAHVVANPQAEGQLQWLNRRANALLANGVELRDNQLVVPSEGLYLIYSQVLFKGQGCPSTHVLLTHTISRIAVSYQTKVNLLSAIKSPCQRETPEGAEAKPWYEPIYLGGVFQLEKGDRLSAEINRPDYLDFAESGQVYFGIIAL

Regarding `CSC1=N[C@@](C)(c2ccccc2)C(=O)N1Nc1ccccc1`, the outcome in assay [1] is “inactive”; in [2], “inactive”; in assay [3], “inactive”; in [5], “inactive”; with CD40, CD40 (gene 958) [6], “inactive”; in assay [10] it was “inactive”. The result in [13], in assay [14], in [15] and in assay [16] was inactive. The AC50 is 29.9 µM (active) in assay [4]; 10.6 µM (active) in assay [7]; 1.7 µM (active) in [8]; 20 µM (active) in assay [9]; 15.2 µM (active) in assay [11]; 6.96 µM (active) in assay [12]. The AC50 in the assay with CD38, CD38 (gene 952) is 14.3 µM (active); with CD40, CD40 (gene 958) [17] it was 11.4 µM (active); in assay [18], 20 µM (active).

Consider `CCCOCC(=Nc1ccc(Cl)cc1C(F)(F)F)n1ccnc1`, for which the AC50 was 31.1 µM (active) in assay [2]; 31.3 µM (active) in [3]; 28 µM (active) in assay [4]; 33.2 µM (active) in assay [5]; 16.2 µM (active) in [7]; 32.5 µM (active) in assay [8]. The AC50 in assay [9] was 31.4 µM (active); in assay [10], 31.8 µM (active); in assay [11] it was 33.3 µM (active); in assay [13] it was 20.9 µM (active); in assay [14], 29.2 µM (active); in assay [15], 31.3 µM (active). Moreover, the concentration at half-maximal activity (AC50) in assay [16] is 29 µM (active); with CD69, CD69 (gene 969) it was 18.9 µM (active); in assay [18] it was 26 µM (active). In assay [12], the outcome was inactive.

Take `CCCOc1nn(C(=O)NS(=O)(=O)c2ccccc2C(=O)OC)c(=O)n1C`: the result in assay [2], in assay [3], in [5], in [7], in assay [9] and in assay [10] was inactive. The outcome in [11] is “inactive”; in assay [12], “inactive”; in assay [13], “inactive”; in [14], “inactive”; in [15], “inactive”; in the assay with CD38, CD38 (gene 952) it was “inactive”. Further, the outcome is “inactive” with CD40, CD40 (gene 958) [17] and “inactive” in [18]. Moreover, the AC50 in [4] is 0.103 µM (active); in assay [8] it was 0.907 µM (active).

With `Cc1nn(-c2cc(NS(C)(=O)=O)c(Cl)cc2Cl)c(=O)n1C(F)F`, the outcome in assay [2] was “inactive”; in assay [3], “inactive”; in [4], “inactive”; in assay [5], “inactive”; with CD40, CD40 (gene 958) [6], “inactive”; in assay [7] it was “inactive”. Besides, the outcome in assay [8], in [9], in assay [10], in [11], in assay [12] and in assay [13] was inactive. For the same molecule, the outcome is “inactive” in assay [14]; “inactive” in [15]; “inactive” in assay [16]; “inactive” with CD38, CD38 (gene 952); “inactive” in assay [18].

In general, AC50 refers to the concentration at which the activity in the assay is half-maximal.

The values are drawn from PubChem BioAssay (EPA / NIEHS).
